Screening data (PubChem)
The list is not random: actives were taken first. Their share in the collection is about 2%.
ASM inhibitor: inhibitors of human secretory acid sphingomyelinase; hit rate 0.006% among 340,000; placental ASM, HMU-PC fluorogenic substrate, 60 min; P17405; Potency, µM (top dose mostly 57.5 µM), inactives show at the highest dose activity change, negative = inhibition, usual class: inhibitors
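Fluorescence read-out (Ex 386 nm, Em 447 nm) after stopping the reaction at pH 10. Enzyme: ASM from human placenta; substrate HMU-PC0, 9 uM final; 60 min, 37 °C. Compound preincubation 10 min, ambient temperature.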
Rango-impB inh: inhibitors of Rango-importin beta complex formation; Rango CFP/YFP FRET sensor + importin beta, 45 min; AID 540263; Q14974; Potency, µM (series often up to 92.2 µM), without a hit: at the top dose inhibition of complex formation; hit rate 0.031% among 340,000; calls by dose curve;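 further: 0% = DMSO wells and 100% = buffer wells lacking importin beta; nearly all actives have a fitted effect of over 15% in size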
Target sequence (Q14974 whole entry, looked up): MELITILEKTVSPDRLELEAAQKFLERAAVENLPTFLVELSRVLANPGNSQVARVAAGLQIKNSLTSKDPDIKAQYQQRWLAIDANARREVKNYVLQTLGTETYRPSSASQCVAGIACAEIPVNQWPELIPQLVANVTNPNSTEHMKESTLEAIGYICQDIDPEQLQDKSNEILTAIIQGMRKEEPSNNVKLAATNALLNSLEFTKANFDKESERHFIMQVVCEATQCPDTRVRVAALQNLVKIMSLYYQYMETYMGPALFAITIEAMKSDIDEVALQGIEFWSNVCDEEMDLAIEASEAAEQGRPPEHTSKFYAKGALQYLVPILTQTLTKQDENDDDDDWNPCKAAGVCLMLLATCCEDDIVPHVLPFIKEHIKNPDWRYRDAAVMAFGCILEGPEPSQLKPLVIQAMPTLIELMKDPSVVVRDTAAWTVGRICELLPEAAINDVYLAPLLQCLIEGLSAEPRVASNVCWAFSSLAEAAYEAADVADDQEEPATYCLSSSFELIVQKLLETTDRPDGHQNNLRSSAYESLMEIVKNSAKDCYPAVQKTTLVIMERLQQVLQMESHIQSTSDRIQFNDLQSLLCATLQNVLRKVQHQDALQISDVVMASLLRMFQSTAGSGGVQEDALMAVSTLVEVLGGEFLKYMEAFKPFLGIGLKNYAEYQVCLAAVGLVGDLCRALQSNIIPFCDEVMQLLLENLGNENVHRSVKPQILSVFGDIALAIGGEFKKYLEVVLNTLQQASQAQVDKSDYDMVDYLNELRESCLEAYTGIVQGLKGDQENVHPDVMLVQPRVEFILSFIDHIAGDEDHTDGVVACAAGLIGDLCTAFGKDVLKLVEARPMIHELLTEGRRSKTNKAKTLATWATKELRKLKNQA
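FRET biosensor Rango (snurportin 1 IBB between N-terminal EYFP and C-terminal Cerulean), 50 nM in PBS/1 mM DTT/0.02% Tween-20/0.1% BSA, preincubated 5 min RT with compound; 0.125 microM importin beta added, 45 min RT, CFP/YFP FRET ratio read.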
Abeta rescue: compounds reversing amyloid beta toxicity in yeast. yeast expressing A-beta42, growth rescue, OD600, 48 h; response scale: 0% DMSO, 100% iron-clioquinol control. Potency, µM (doses to about 46.1 µM), usual class: activators. hit rate 0.063% among 410,000. AID 1347071; further: nearly all actives have a fitted effect of over 55% in size
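Yeast A-beta toxicity model in growth medium with pinned compounds, 48 h at 30 C; growth read as absorbance at 600 nm. Normalized to FeCl3/clioquinol equimolar mix (positive) and DMSO (negative).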
Rango release inh: prevents RanGTP from dissociating the Rango-importin beta complex | Biochemical FRET Rango-importin beta, RanGTP-induced dissociation | Potency, µM (titrated, usually from 46.1 µM), for inactives: at the highest dose activity change, negative = inhibition | hit rate 0.071% among 340,000 | AID 540253; calls by dose curve; further: % of control where 0% means no effect; nearly all actives have a fitted effect of over 45% in size
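Rango (0.1 uM)–importin beta (0.25 uM) complex; RanGTP-RCC1 trigger; 45 min RT; CFP/YFP FRET read.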
TDP43 rescue: rescues yeast growth from TDP-43 toxicity; TDP-43 expressing yeast growth rescue, BacTiter-Glo, 24 h; Potency, µM (highest dose often 46.1 µM), inactives show at the highest dose growth rescue (activation), actives largely listed as activators; hit rate 1.8% among 410,000; further: % of control where 0% means no effect; nearly all actives have a fitted effect of over 50% in size
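Luminescence from BacTiter-Glo reports growth of TDP-43-expressing yeast after 24 hr at 30 deg C with compound. Cells were raffinose-pregrown to mid-log, then seeded in galactose medium at OD600=0.02.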
aSyn yeast inh: inhibitors of alpha-synuclein toxicity in yeast | Yeast expressing alpha-synuclein, growth rescue, BacTiter-Glo, 24 h | Potency, µM (top dose mostly 46.1 µM), without a hit: top-dose growth rescue (activation), actives largely listed as activators | hit rate 0.14% among 370,000 | AID 652106; further: % of control where 0% means no effect; nearly all actives have a fitted effect of over 65% in size
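Readout is rescue of growth in alpha-synuclein-expressing yeast, so inhibitors of toxicity appear as activators. Growth after 24 hr at 30 deg C in galactose medium is quantified by luminescence.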
Numbers without * were called inactive; i = inactive; ? = inconclusive; . = no result shown; [ ] = dose if it differs, or a comment. Unless noted, the call rests on the fitted dose curve; in most records, active means well fitted curve in the direction sought with a large enough effect; inconclusive means small, poorly fitted or top-dose-only effect, or another doubt; inactive means no such curve, though single readings can be large; an effect the other way counts as inactive or inconclusive. Potency means the concentration at half of the fitted maximal effect.

SMILES	ASM inhibitor	Rango-impB inh	Abeta rescue	Rango release inh	TDP43 rescue	aSyn yeast inh
CN1C(=O)/C(=N\OC(=O)c2cccc3ccccc23)c2ccccc21	-17%	5%	i	7%	18µM*	?
CN(C)c1ccc(/C=C/C(=O)c2ccccc2O)cc1	-5%	1%	i	-4%	17%	-3%
CC1(C)Cc2ccccc2-c2nc3ccccc3c(=O)n21	-3%	0%	i	13%	13µM*	2%
COc1ccc2c(c1OC)C(=O)NC(C)=C(C(=O)OC(C)(C)C)C2O (stereo not given)	0%	0%	i	-6%	16%	16µM*
Cc1ccccc1CN1CCc2c(OCC(=O)N3CCCc4ccccc43)cccc2C1=O	1%	4%	i	1%	13µM*	11%
S=C(NCCc1cccc(Cl)c1)NC1CCCCC1	0%	0%	7.1µM*	26%	4%	2%
Cc1ccc(Sc2ncccc2[N+](=O)[O-])cc1	-1%	-5%	i	-13%	?	15%
CC(CCc1ccccc1)NC(=O)Cn1c(=O)nc(-c2ccccc2F)c2cc(Cl)ccc21 (stereo not given)	.	.	i	.	11%	.
CCc1cc(=O)oc2cc3oc(C)c(C)c3cc12	38%	-6%	i	-2%	3.5µM*	4%
CCCCOC(=O)n1c(=O)oc2ccccc21	3%	-2%	i[9.22 µM]	-2%	5%	-4%
COc1ccc(-c2ccnc3nc(N4CCN(c5ccccc5)CC4)nn23)cc1	-21%	-9%	i	-13%	14µM*	1%
Cn1c2ccccc2c2c(C(=O)N3CCN(c4cccc(C(F)(F)F)c4)CC3)cn(C3CCCCC3)c(=O)c21	.	.	i	.	21%	.
Cc1ccc(CNc2ncnc3c2nnn3C)cc1	.	.	i	.	?	.
Cc1ccc2c(C)c(C(=O)N3CCN(c4cnccn4)CC3)oc2c1C	6%	0%	i	?	13µM*	27%
CCO/C=C1\C(=O)N(c2ccccc2)C(=O)c2ccccc21	195%	?	i	13µM*	-23%	16%
COc1ccc(NC(=O)CCn2nc(-c3ccccc3OC)c3c(C)cc(C)nc32)cc1	.	.	i	.	14µM*	.
CC(=O)N1N=C(c2cccc(Cl)c2)OC1c1cccc([N+](=O)[O-])c1 (stereo not given)	-2%	-4%	i	4%	16µM*	3%
O=C1Cc2ccccc2C(=O)N1OCc1ccc(Cl)cc1	4%	-4%	i	1%	?	2%
CCc1ccc(S(=O)(=O)NCCc2csc3nc(-c4ccccc4)nn23)s1	.	.	i	.	22µM*	.
COc1ccc(CCNC(=O)c2ccc(CS(=O)(=O)c3ccc(Cl)cc3)o2)cc1OC	3%	1%	i	9%	-28%	-2%
CN(C(=O)COc1ccc(Cl)cc1Br)C1CCCCC1	-1%	-1%	i	-1%	18µM*	0%
COc1cc(-c2nnc(COc3ccc4ccccc4c3)o2)cc(OC)c1OC	?	-2%	i	1%	28µM*	6%
N#C/C(=C\c1ccc(Cl)cc1)C(=O)Nc1cccnc1	4%	?	13µM*	20%	0%[1.82 µM]	-11%
Cc1cc(C)cc(OCC(=O)NNC(=O)c2ccccn2)c1	7%	0%	?	13%	20µM*	?
CCOc1ccc(NC(=O)CCc2nc3cccnc3n2-c2ccccc2)cc1	.	.	i	.	13%	.
SMILES	ASM inhibitor	Rango-impB inh	Abeta rescue	Rango release inh	TDP43 rescue	aSyn yeast inh
O=C(O)CC1(CC(=O)Nc2ccc(Br)cc2)CCCCC1	3%	3%	i	?	11µM*	-41%
CCC(C)NC(=S)Nc1ccccc1 (stereo not given)	-2%	-2%	?	8%	-7%	0%
O=[N+]([O-])c1ccc(N2CCN(c3ccccc3O)CC2)c(Cl)c1	-17%	-3%	i	-4%	14%	5%
Cc1ccc2nc(CN3CCN(S(=O)(=O)c4ccc(F)cc4)CC3)oc2c1	.	.	i	.	16µM*	.
CCN1C(=O)[C@@H]2[C@@H](c3ccc(-c4ccccc4)cc3)N3CCC[C@@]3(C(=O)OC)[C@@H]2C1=O	1%	0%	i	-17%	19%	11%
Cc1nc(-c2ccc(F)cc2)sc1CCNC(=O)c1ccc(OC(C)C)cc1	.	.	i	.	16µM*	.
CCc1ccc(-c2ccc3nnc(SC)n3n2)cc1	9%	-2%	.	14%	16µM*	0%
COc1ccc(C(=O)N2C=Cc3ccccc3C2C(N)=O)cc1 (stereo not given)	.	.	i	.	14%	9%
CCc1cc(C(=O)Nc2ccc(C)cc2Br)cs1	-2%	0%	i	-1%	13µM*	-1%
Cc1c(C(=O)N2CCN(c3ccccc3)CC2)oc2c(Cl)cccc12	3%	5%	i	-7%	?	2%
CC12CCC(O)CC1=CCC1C2CCC2(C)C3=NN=CC3CC12 (stereo not given)	1%	0%	i	-6%	16µM*	?
O=[N+]([O-])c1ccc2c(c1)-c1ccccc1C2=NO	-10%	2%	i	-7%	?	-19%
COc1ccc(CNc2nc(NCc3ccc(OC)cc3)n(S(C)(=O)=O)n2)cc1	-2%	-5%	i	27%	-1%	1%
Cc1ccc(-n2c(N)c(C(=O)N3CCCCC3)sc2=S)cc1	-11%	-6%	i	-6%	11µM*	-2%
Cc1ccccc1Sc1ncccc1[N+](=O)[O-]	1%	5%	i	10%	13µM*	3%
CCc1ccc(Cn2c(CNS(=O)(=O)c3ccc([N+](=O)[O-])cc3)nc3cccnc32)cc1	.	.	i	.	7%	.
Cc1ccnc(Nc2nc(-c3c(C)nc4sccn34)cs2)c1	-6%	4%	i	0%	7.1µM*	.
CCOc1ccccc1CNS(=O)(=O)c1cc(-c2onc(C)c2C)ccc1OC	.	.	i	.	22%	.
CCOC(=O)c1cnc2ccc(OCC)cc2c1NCCc1ccc(OC)c(OC)c1	.	.	i	.	15%	.
O=C1NC(=O)C2(CCc3ccccc32)N1 (stereo not given)	0%	0%	i	44%	1%	-4%
O=C1CS(=O)(=O)C2(C(=O)N(Cc3cccc(F)c3)c3ccccc32)N1c1ccccc1 (stereo not given)	.	.	i	.	6%	-2%
CC(C)Oc1ccc(F)cc1-c1cc(C(=O)N2CCc3ccccc3C2)[nH]n1	.	.	i	.	28µM*	8%
Cc1ccccc1C(=O)N(Cc1ccc(N(C)C)cc1)Cc1ccco1	.	.	i	.	9%	.
CCOC(=O)CSC1=NC(=O)/C(=C\c2ccc(OC(C)=O)cc2)S1	-8%	1%	i	15%	-22%	-9%
CCc1ccc(N=c2c([N+](=O)[O-])nn(-c3ccc4c(c3)OCCO4)n2O)cc1	-4%	2%	?	1%	20µM*	0%
